From PubChem BioAssay (NCI) come the findings set out here.

About 83,000 compounds went through this panel and 20% of them were active in at least one assay; those are over-represented in the sample as a whole.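 Results are percent growth after 48 hours of single-concentration exposure. 100 means growth as in untreated cells, lower positive values show inhibition; negative values down to -100 show cell death.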 Unmarked numbers belong to inactive results. Activity calls are given as the source filed them.

This experiment has as its system CCRF-CEM leukemia. The experiment can be described thus: NCI-60 one-dose screen, 48 h (100 = growth as untreated, 0 = no growth, -100 = all killed). The following applies: 10 µM unless noted. Here is the method: Growth inhibition of the CCRF-CEM human tumor cell line is measured as a screen for anti-cancer activity. Cells are grown in 96 well plates and exposed to the test compound for 48 hours. Compounds are tested at a single concentration, which is 10^-5 M for most compounds. The reported endpoint is percent growth (GI% or GIPRCNT), where numbers from 0 - 100% represent growth inhibition, and numbers from -100% - 0 represent cell death. For example, a value of 40 represents 60% growth inhibition. A value of 0 means no net growth occurred over the course of the experiment. A value of -40 indicates 40% of cells at the beginning of the experiment died by the end of the experiment. A value of -100 means all cells are dead at the end of the experiment.
NCI-60 Human Tumor Cell Lines Screen was performed using the standard one-dose NCI protocol, which is described in more detail at https://dtp.cancer.gov/discovery_development/nci-60/default.htm.
Compounds with GIPRCNT values below 10 were considered active. Activity score was based on GIPRCNT using the following formula: […]
Score is 0 for GIPRCNT values of 100 or above, 50 for GIPRCNT values of 0, and 100 for GIPRCNT values of -100.
On to `Clc1ccc2c(NCCNc3nc(Cl)nc4ccccc34)ccnc2c1`, for which the growth is -58.7% (active).
Take `Nc1ncc(-c2ccc3ncnc(Nc4ccc(F)c(Cl)c4)c3c2)cn1`: the growth is 61.4%.
As to `COc1ccc(/C=C/C(=O)c2ccc(NC(=O)CSc3nnc(-c4cc(OC)c(OC)c(OC)c4)o3)cc2)cc1`, the growth was -1.51% (active).
For `O=C(Nc1ccccc1F)Nc1ccccc1Cl` the value was 86.9%.
Consider `CCCCCCCCCCCC(=O)OCCNC(=O)C[n+]1ccccc1`, for which the growth is 98.1%.
Take `COc1ccc(-c2nnc(SCC(=O)Nc3ccc(C(=O)/C=C/c4ccc(OC)c(OC)c4)cc3)o2)cc1`: the growth was 77.7%.
For the compound `COc1cc2c(cc1OC)-c1c(oc3c4c(ccc3c1=O)OC(C)(C)C=C4)CO2`, the growth was 69.5%.
`CCOC(=O)C1CN(Cc2ccccc2)C(=O)C1=O` (stereo not given): the growth is 22.9%.
For `Cc1[nH]n(C(=O)c2ccncc2)c(=O)c1N=Nc1ccc(S(=O)(=O)Nc2ccncn2)cc1` the value was -33.9% (active); for `CCn1cc(/C=C2\Oc3cc(OCC#N)ccc3C2=O)c2cc(OC)ccc21`, 9.65% (active); for `O=C(Nc1ccc(-n2cc(-c3ccncc3)c(-c3ccc(O)c(Cl)c3)n2)cc1)c1cc(C(F)(F)F)cc(C(F)(F)F)c1`, 31.1%.
For `CSc1ccc(C(=O)C[n+]2cccc(C)c2)cc1` the value was 99.8%; for `Nc1nccc2c1ccn2-c1ccc(NC(=O)Nc2cccc(C(F)(F)F)c2)cc1`, 94.1%; for `COc1ccc(Cn2cc3c(c2-c2cc(OC)c(OC)c(OC)c2)CCc2c(CO)noc2-3)cc1`, 19.6%.
For `O=C(C[n+]1cccc(Br)c1)c1ccc2c(c1)CCCC2` the value was 102%; for `CC1(C)Cc2c(Br)c(Br)c(Br)c(OCC(O)CN3CCN(c4ccccn4)CC3)c2O1` (stereo not given), -14.3% (active); for `C=C1C(=O)O[C@H]2[C@H]1CC/C(COC(=O)c1ccc3ccccc3c1)=C\CC[C@@]1(C)O[C@@H]21`, -22.9% (active).
Take `CC1(C)N=C(N)N=C(N)N1c1cccc(CCCCc2ccccc2)c1`: the growth is 7.35% (active).
For `O=C(Nc1cccc(-n2ccc3c(NC(=O)c4ccccc4)nccc32)c1)c1cc(N2CCOCC2)cc(C(F)(F)F)c1` the value was 13.5%; for `O=C(NCCNc1nccc(-c2c(-c3cccc(O)c3)nc3sccn23)n1)Nc1cc(C(F)(F)F)cc(C(F)(F)F)c1`, 39.1%; for `O=C(Nc1ccc(-n2cc(-c3ccncc3)c(-c3ccc(O)c(Cl)c3)n2)cc1)c1ccc(Cl)c(C(F)(F)F)c1`, 16.2%.
As for `Oc1ccc(O)c(-[n+]2ccccc2)c1`, the growth is 101%.
For `COc1cc2ncnc(Oc3ccc(NC(=O)Nc4ccc(C5(C#N)CCCC5)cc4)c4ccccc34)c2cc1OC`, the growth was 77.5%.
For `C#C[C@@]1(O)[C@@H](CO)O[C@@H](n2cc(C(F)(F)F)c3c(N)ncnc32)[C@@H]1O` the value was 5.1% (active).
With `O=C(Cn1c2ccccc2c2ccncc21)N/N=C/c1cc(O)c(O)c(O)c1`, the growth is 112%.
As for `NC(CCCC(N)C(=O)c1ccccc1)C(=O)O` (stereo not given), the figure is 111%; as for `O=c1[nH]ccc2nc(N3CCC(O)CC3)nc(Nc3cccc(C(F)(F)F)c3)c12`, 13%.
In the case of `COc1ccc2c(c1)C(=O)/C(=C/c1cccc(OCC(=O)c3ccccc3)c1)O2`, the growth is -39.3% (active).
For the compound `O=C(Nc1cccc(-n2ccc3c(NC(=O)c4ccccc4)ncnc32)c1)Nc1ccc(Cl)c(C(F)(F)F)c1`, the growth is 16.4%.
For `Cc1nc(N)nc(SCc2ccccc2)c1Br` the value was 82.4%; for `COc1ccc(-c2ccc(NC(=O)Nc3ccc(Cl)c(C(F)(F)F)c3)c(C)n2)cc1`, 29.9%; for `O=c1c2ccccc2[nH]n1Cc1ccc2c(c1)OCO2`, 96.2%.
Turning to `CNCCCOc1c(Br)cc(CCNC(=O)/C(Cc2cc(Br)c(OC)c(Br)c2)=N/O)cc1Br`, the growth is -9.15% (active).
Take `CCCN1C(=O)CSC1=Nc1ccc2cc3ccc(N=C4SCC(=O)N4CCC)cc3nc2c1`: the growth is 31%.
With `CC(C)(CCN=C(N)Nc1ccccn1)c1ccc(C(F)(F)F)cc1`, the growth is 7.26% (active).
For `O=C(Nc1ccc(-n2ccc3c(NC(=O)c4ccccc4)nccc32)cc1)c1cccc(C(F)(F)F)c1`, the growth is 22.1%.
Regarding `Nc1n[nH]c2cccc(C#Cc3cccc(NC(=O)c4cccc(C(F)(F)F)c4)c3)c12`, the growth is 28.8%.
Take `OCc1cn(-c2ccc(Cl)cc2)nc1-c1ccc(O)cc1`: the growth was 50.3%.
`Cc1cccc(NCS(=O)(=O)O)c1`: the growth was 102%.
Consider `COC(=O)/C=C/C(=O)c1cc(C)cc(C)c1O`, for which the growth was 90.3%.
